The values that follow come from PubChem BioAssay.

The structures appear in SMILES notation. Activity calls are given as the source filed them. Unless noted, how the calls were made is not given here.

The test system of assay [1] is Wnt5a (protein binding on small-molecule microarray). The assay can be described thus: Wnt5a binders on small-molecule microarray, primary screen, biophysical, 635/667 nm fluorescence (AID 1142).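 Further: fluorescence read at 667 nm with signal to noise per printed feature.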 As to conditions: 635 nm fluorescence, higher = more signal.
Assay [2] can be described thus: cell viability in Huh7 cells, primary screen, cytotoxicity control for HCV replication inhibitor project, CellTiter-Glo luminescence, basal, 48 h (AID 1143).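 Further: Huh7 hepatoma cells carrying a hepatitis C replication reporter with no stimulus; test concentration not given here.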 As to conditions: Huh7 HCV replicon, higher = more signal, called active from +8 up or from −8 down.
Assay [3] in a line: P. aeruginosa biofilm formation inhibitors, primary screen, PAO1 strain, BacTiter-Glo luminescence, LB-PBS (AID 1144). As to conditions: 12 h, higher = more signal.
The nature of assay [4]: CREB reporter modulators without forskolin, primary screen, cell-based, PC12, CRE-LacZ reporter, unstimulated (AID 1145). As to conditions: no forskolin, luminescence, 4.5 h, higher = more signal, called active from +8 up or from −8 down.
Assay [5] can be described thus: CREB reporter modulators under forskolin, primary screen, cell-based, PC12, CRE-LacZ reporter, forskolin-stimulated (AID 1146).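 Further: PC12 cells with 6xCRE LacZ reporter stimulated by forskolin 10 µM; beta-galactosidase reporter signal reflecting CREB driven transcription.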 As to conditions: luminescence, 4.5 h, higher = more signal, called active from +8 up or from −8 down.
The target in assay [6] is Streptavidin (Streptomyces avidinii) (UniProt P22629). Put plainly: streptavidin binders on small-molecule microarray, primary screen, artefact control for SMM compound annotation, biophysical, 635/667 nm fluorescence (AID 1147).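 Further: signal reflects streptavidin binding to arrayed compounds as a control protein.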 As to conditions: streptavidin binding, higher = more signal.
Assay [7] can be described thus: small-molecule binders of probe aInhba, primary screen, biochemical, small-molecule microarray, 635/667 nm fluorescence (AID 1148).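 Further: score merges 667nm spot fluorescence with signal-to-noise for antibody binding to printed compounds.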 As to conditions: higher = more signal.
Assay [8] deals with Torsin-1A (Homo sapiens) (UniProt O14656). The assay can be described thus: torsin A binders from cell lysate, primary screen, small-molecule microarray, wild-type, 635/667 nm (AID 1149). As to conditions: COS7 hTOR1A-WT lysate, 635 nm fluorescence, higher = more signal.
Assay [9] shares this target. The assay can be described thus: small-molecule binders of mutant TOR1A in lysate, primary screen, cell lysate, small-molecule microarray, COS7 lysate, 635/667 nm fluorescence (AID 1150).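 Further: score pools 667 nm emission and signal to noise measuring lysate protein binding.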 As to conditions: COS7 hTOR1A mutant lysate, 635 nm fluorescence, higher = more signal.
Assay [10] deals with Sonic hedgehog protein (Shh). The assay can be described thus: small-molecule binders of Shh protein, primary screen, biochemical, small-molecule microarray, 635/667 nm fluorescence (AID 1151).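 Further: Shh protein binding to compounds spotted on small-molecule microarray slides; score combines spot fluorescence intensity with signal-to-noise across triplicate slides.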 As to conditions: small-molecule microarray binding, 635 nm fluorescence; higher = more signal.
The nature of assay [11]: E. coli DRC41 culture turbidity changes, primary screen, E. coli filamentation inducer project, strain DRC41, OD650, 48 h (AID 1152).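 Further: E. coli MC1000 strain DRC41 lacking acrAB efflux pump and sulA.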 As to conditions: E. coli DRC41 (acrAB sulA), higher = more signal, called active from +8 up or from −8 down.
Assay [12] can be described thus: small-molecule binders of probe aLefty1, primary screen, biochemical, small-molecule microarray, 635/667 nm fluorescence (AID 1153).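 Further: score merges spot fluorescence with signal-to-noise ratio from the scanned slide images.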 As to conditions: higher = more signal.
Assay [13] can be described thus: PSAC antagonists in infected red cells, primary screen, cell-based, P. falciparum Indochina, OD700, 1 h (AID 1154). As to conditions: P. falciparum Indochina infected RBC osmotic lysis, higher = more signal, called active from +8 up or from −8 down.
Assay [14] is described as follows: PSAC antagonists in infected red cells, primary screen, cell-based, P. falciparum Indochina, OD700, 2 h (AID 1155).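 Further: lysis reports solute entry through the parasite surface anion channel PSAC; channel blockers reduce lysis of infected cells.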 As to conditions: P. falciparum Indochina infected erythrocytes, osmotic lysis OD700; higher = more signal, called active from +8 up or from −8 down.
A short description of assay [15]: osmotic lysis modulators in infected erythrocytes, primary screen, PSAC antagonist project, cell-based, P. falciparum Indochina, OD700, 3 h (AID 1156). As to conditions: higher = more signal, called active from +8 up or from −8 down.
Assay [16] is described as follows: PSAC antagonists in infected red cells, primary screen, cell-based, P. falciparum Indochina, OD700, 18 h (AID 1157). As to conditions: P. falciparum Indochina infected erythrocytes, osmotic lysis OD700, 18 h; higher = more signal, called active from +8 up or from −8 down.
The nature of assay [17]: modulators of S6 phosphorylation in cells, primary screen, cell-based, A549, cytoblot, luminescence, serum-stimulated (AID 1158).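 Further: serum-stimulated A549 lung adenocarcinoma cells; signal is phosphorylated S6 detected by cytoblot immunostaining with HRP secondary.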 As to conditions: A549 phospho-S6 cytoblot, 5 h, higher = more signal.
In assay [18] the target is NADPH oxidase 2 (Homo sapiens) (UniProt P04839). Put plainly: NOX2-dependent H2O2 signal modulators, primary screen, NOX inhibitor project, cell-based, HEK293-NOX2, PMA-stimulated, Amplex Red fluorescence (AID 1159). Further: test concentration not given here. As to conditions: 45 min, higher = more signal, called active from +8 up or from −8 down.
Assay [19] deals with NADPH oxidase 4 (Homo sapiens) (UniProt Q9NPH5). The assay can be described thus: NOX4-dependent H2O2 signal modulators, primary screen, NOX inhibitor project, cell-based, HEK293-NOX4, tetracycline-induced, Amplex Red fluorescence (AID 1160). As to conditions: 45 min, higher = more signal, called active from +8 up or from −8 down.
Assay [20] addresses NADPH oxidase 5 (Homo sapiens) (UniProt Q96PH1). The assay can be described thus: NOX5-dependent H2O2 signal modulators, primary screen, NOX inhibitor project, cell-based, HEK293-NOX5, Amplex Red fluorescence (AID 1161). As to conditions: HEK293-NOX5, ionomycin, 45 min, higher = more signal.

NADPH oxidase 2 (Homo sapiens), sequence (P04839 whole entry, looked up): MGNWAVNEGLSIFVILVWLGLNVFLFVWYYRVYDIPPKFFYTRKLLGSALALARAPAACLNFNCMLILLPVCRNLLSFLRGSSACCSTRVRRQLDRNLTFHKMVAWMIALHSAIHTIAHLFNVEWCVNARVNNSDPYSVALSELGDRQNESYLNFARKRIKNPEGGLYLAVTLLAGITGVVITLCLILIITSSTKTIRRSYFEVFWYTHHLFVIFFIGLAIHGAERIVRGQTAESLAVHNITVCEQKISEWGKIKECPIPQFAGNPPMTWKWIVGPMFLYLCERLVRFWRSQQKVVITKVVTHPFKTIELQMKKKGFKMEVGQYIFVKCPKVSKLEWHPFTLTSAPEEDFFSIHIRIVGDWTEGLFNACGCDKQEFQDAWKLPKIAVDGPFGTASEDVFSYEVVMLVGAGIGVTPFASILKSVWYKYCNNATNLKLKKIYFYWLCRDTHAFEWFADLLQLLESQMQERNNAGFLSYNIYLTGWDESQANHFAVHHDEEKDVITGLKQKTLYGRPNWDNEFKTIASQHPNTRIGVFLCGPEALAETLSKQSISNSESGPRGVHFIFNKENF
NADPH oxidase 4 (Homo sapiens), sequence (Q9NPH5 whole entry, looked up): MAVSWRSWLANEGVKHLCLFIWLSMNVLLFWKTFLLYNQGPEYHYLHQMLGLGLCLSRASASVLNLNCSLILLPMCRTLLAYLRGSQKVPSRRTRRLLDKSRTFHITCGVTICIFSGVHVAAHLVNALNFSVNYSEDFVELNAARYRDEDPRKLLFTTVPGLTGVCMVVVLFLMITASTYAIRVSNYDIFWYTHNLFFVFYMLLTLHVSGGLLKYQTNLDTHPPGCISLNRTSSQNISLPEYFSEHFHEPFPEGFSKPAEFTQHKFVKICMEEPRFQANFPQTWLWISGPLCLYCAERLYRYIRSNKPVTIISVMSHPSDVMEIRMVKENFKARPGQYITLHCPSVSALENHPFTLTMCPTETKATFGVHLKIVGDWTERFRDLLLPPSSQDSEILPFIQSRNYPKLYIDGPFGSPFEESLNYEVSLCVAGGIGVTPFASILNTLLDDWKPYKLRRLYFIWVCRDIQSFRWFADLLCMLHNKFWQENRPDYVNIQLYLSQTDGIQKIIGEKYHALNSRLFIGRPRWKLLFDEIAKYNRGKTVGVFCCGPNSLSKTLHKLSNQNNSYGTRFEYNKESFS
NADPH oxidase 5 (Homo sapiens), sequence (Q96PH1 whole entry, looked up): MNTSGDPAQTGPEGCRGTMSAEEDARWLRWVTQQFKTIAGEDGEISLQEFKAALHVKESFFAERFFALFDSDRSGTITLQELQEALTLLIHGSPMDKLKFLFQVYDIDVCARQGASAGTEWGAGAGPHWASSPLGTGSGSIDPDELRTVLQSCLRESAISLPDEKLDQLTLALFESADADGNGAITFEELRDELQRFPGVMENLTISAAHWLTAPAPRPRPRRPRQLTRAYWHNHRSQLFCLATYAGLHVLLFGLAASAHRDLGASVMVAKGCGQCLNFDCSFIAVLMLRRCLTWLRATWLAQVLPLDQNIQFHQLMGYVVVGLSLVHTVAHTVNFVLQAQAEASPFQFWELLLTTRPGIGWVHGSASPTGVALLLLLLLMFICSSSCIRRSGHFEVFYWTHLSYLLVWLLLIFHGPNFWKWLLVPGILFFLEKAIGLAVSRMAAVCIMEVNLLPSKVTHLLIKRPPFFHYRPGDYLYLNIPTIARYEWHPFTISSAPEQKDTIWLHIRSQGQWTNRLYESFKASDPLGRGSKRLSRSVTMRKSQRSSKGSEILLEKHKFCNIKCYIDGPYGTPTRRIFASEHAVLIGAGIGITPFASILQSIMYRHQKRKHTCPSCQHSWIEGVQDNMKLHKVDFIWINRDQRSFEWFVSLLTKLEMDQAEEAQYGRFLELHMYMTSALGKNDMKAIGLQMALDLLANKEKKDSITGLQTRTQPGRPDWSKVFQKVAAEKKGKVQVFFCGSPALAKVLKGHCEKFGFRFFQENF
Torsin-1A (Homo sapiens), sequence (O14656 whole entry, looked up): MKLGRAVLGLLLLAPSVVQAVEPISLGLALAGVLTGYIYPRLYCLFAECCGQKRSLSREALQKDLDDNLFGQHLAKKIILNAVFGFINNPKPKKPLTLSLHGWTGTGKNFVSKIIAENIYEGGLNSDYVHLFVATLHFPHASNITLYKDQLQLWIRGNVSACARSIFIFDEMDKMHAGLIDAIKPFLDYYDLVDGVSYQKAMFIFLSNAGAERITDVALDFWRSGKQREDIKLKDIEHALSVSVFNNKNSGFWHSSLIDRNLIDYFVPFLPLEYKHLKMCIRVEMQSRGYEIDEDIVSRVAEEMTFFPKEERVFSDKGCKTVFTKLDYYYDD
Streptavidin (Streptomyces avidinii), sequence (P22629 whole entry, looked up): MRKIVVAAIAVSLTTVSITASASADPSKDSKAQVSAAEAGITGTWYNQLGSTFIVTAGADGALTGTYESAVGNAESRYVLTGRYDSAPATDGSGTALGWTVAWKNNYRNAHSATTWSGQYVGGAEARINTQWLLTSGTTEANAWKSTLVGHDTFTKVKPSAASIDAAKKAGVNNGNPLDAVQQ

For the compound `COCCCNC(=O)[C@@]1(CCS(=O)(=O)c2ccccc2)N=C(c2ccc(OCCCO)cc2)O[C@H]1c1ccccc1N=[N+]=[N-]`, the composite z-score in [1] was 1.04; in [6], 0.985; in assay [7], 0.467; with Torsin-1A (Homo sapiens) [8] it was 0.765; with Torsin-1A (Homo sapiens) [9] it was 1.49; in assay [10], 1.72. In [12], the composite z-score was 0.517. The z-score in assay [2] was -5.54 (inactive); in assay [3], -0.372 (inactive); in assay [4], 0.0451 (inactive); in assay [5], -1.15 (inactive); in assay [11] it was 1.12 (inactive); in [13], 29.4 (active). Besides, the z-score in assay [14] was 21 (active); in assay [15], 1.28 (inactive); in assay [16], 0.425 (inactive); in [17], 1.62; in assay [18], -5.07 (inactive); in assay [19] it was -2.78 (inactive). Moreover, the z-score in assay [20] was -2.11.

For the compound `CCOC(=O)C1=CC[C@@H](c2ccccc2)N(S(=O)(=O)c2ccc(C)cc2)[C@H]1c1ccc(CC)cc1`, the composite z-score in assay [1] is 0.074; in assay [6], 1.13; in [7], 0.0018; with Torsin-1A (Homo sapiens) [8] it was 0.567; in the assay with Torsin-1A (Homo sapiens) [9], 0.359; in assay [10], -0.737. This compound also displayed a composite z-score in [12] of 0.166. Besides, the z-score in assay [2] was -3.08 (inactive); in [3] it was 1.17 (inactive); in assay [4], 0.136 (inactive); in assay [5] it was 0.0268 (inactive); in [11], -0.688 (inactive); in assay [13], 0.874 (inactive). Besides, the z-score in assay [14] is 0.991 (inactive); in [15], -0.862 (inactive); in assay [16] it was 0.361 (inactive); in [17] it was -0.253; in assay [18], 0.711 (inactive); in assay [19], 0.029 (inactive). In addition, the z-score in assay [20] came out at 0.46.

Regarding `O=C(NCc1ccccc1)[C@@H]1c2ccccc2C(=O)N(C2Cc3ccccc3C2)[C@H]1c1ccc(CO)cc1`, the composite z-score in assay [1] is 0.303; in assay [6], 0.49; in assay [7], 0.196; with Torsin-1A (Homo sapiens) [8], -0.0754; with Torsin-1A (Homo sapiens) [9], 0.165; in assay [10], 1.31. In assay [12], this compound came in with a composite z-score of 0.315. The z-score in [2] was -0.746 (inactive); in [3] it was 0.317 (inactive); in [4] it was 0.764 (inactive); in assay [5], 0.134 (inactive); in assay [11], -1.25 (inactive); in assay [13] it was 3.46 (inactive). Moreover, the z-score in [14] is -0.627 (inactive); in assay [15], -0.0549 (inactive); in assay [16], 0.353 (inactive); in [17], -0.543; in assay [18] it was -0.0422 (inactive); in assay [19] it was -1.3 (inactive). The z-score in [20] was -1.41.

Consider `CC(C)N1CC=CC23O[C@@H]4C=CCOC(=O)[C@@H]4[C@H]2C(=O)N(CCCCCO)[C@@H]3C1=O` (stereo not given in full), for which the composite z-score in assay [1] is -0.094; in [6], -0.48; in [7], -0.152; with Torsin-1A (Homo sapiens) [8], -0.167; with Torsin-1A (Homo sapiens) [9], 1.09; in assay [10], 0.0095. In assay [12], the composite z-score was 0.19. The z-score is -1.27 (inactive) in [2]; -1.56 (inactive) in [3]; -1.72 (inactive) in assay [4]; -0.679 (inactive) in [5]; 2.79 (inactive) in [11]; 0.641 (inactive) in [13]. Besides, the z-score in assay [14] was 0.0869 (inactive); in [15] it was 0.204 (inactive); in assay [16], 0.236 (inactive); in assay [17], 1.73; in assay [18], 0.865 (inactive); in assay [19], 0.225 (inactive). The same compound had a z-score in assay [20] of 1.44.
